Bioassay records: PubChem, National Center for Advancing Translational Sciences (NCATS)
The sample as a whole holds a higher share of hits than the screen did.
Pf Dd2 inh – inhibitors of Plasmodium falciparum Dd2 growth | P. falciparum Dd2 growth, SYBR Green, 72 h | Potency, µM (titrated, usually from 28.9 µM), hits mostly inhibitors | 120,000 compounds, 4.3% hits | AID 1347417; active = well fitted inhibition curve with a large enough effect; note: nearly all actives have a fitted effect of over 65% in size
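Readout: SYBR Green fluorescence, 485 nm excitation, 535 nm emission, after ~16 h lysis at 37C. Before that, Dd2-infected red cells (2.5% hematocrit) grew 72 h with compound, 29 uM top final concentration.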
A number is an active result; – = inactive; [ ] = another dose, or the depositor's remark.

SMILES	Pf Dd2 inh
c1cc(-c2ccco2)cc(-c2nc(C3CCOC3)no2)c1 (stereo not given)	12.6µM
CCOc1ccc(C(=O)N2C[C@@H](COC)[C@H](C(N)=O)C2)cc1	–
COc1ccc(C(=O)N2CCC3(C2)C(=O)N(Cc2ccccc2)c2ccccc23)cc1 (stereo not given)	–
CC(=O)N1CCC(Cc2nc(-c3ccccc3)n[nH]2)CC1	–
CC(C)Oc1ccc(C(=O)N2C[C@@H]3CCN(C)C[C@]3(C(=O)O)C2)cc1	–
CCn1nc(CC(C)C)cc1C(=O)NCc1cc(-c2cccc(F)c2)no1	–
O=C(NC1CCCCC1)N1CC(c2nnc(-c3ccncc3)o2)C2(CCOCC2)C1 (stereo not given)	–
CC(C)c1ccc(NC(=O)N2CCN(C)C3(CCC(=O)N(C)CC3)C2)cc1 (stereo not given)	–
COc1ccc2cc(C(=O)N3CC(N(Cc4cccnc4)S(C)(=O)=O)C3)[nH]c2c1	–
CCOC(=O)C1(C/C=C/c2ccccc2)CCCNC1 (stereo not given)	3.98µM
Cc1ccc2nc(CO[C@H]3CN(C(=O)C4CC4)C[C@H]3F)[nH]c2c1	–
CC(C)NC(=O)N(C1CC1)C1CCOC2(CCN(C(=O)CCCc3ccccc3)CC2)C1 (stereo not given)	–
C=CCc1ccccc1OCCN(C)Cc1ncnn1CC	–
CCNC(=O)N1C[C@@H]2OCC(=O)N(CC3CC3)[C@@H]2C1	–
O=C(COc1ccc(F)cc1)N1CCC(Oc2ccc(-c3noc(C4CC4)n3)cc2)C1 (stereo not given)	–[5.79 µM]
CN(CC1CCOC1)C(=O)Nc1ccccc1 (stereo not given)	–[5.79 µM]
O=C(Cc1cccnc1)N1CCC(N2C(=O)C(OCC3CC3)C23CCCCC3)CC1 (stereo not given)	–
Fc1ccc(-c2ccc3ncc(Nc4ccccn4)n3n2)cc1	5.6µM
CCc1ccc(CN2CCC(CNC(=O)c3occc3C)CC2)nc1	–
Cc1ccccc1OCCn1c(=N)n(C(C)C)c2ccccc21	5.62µM
Cc1cccc(-c2nc3c(c(SCc4ccccc4Cl)n2)Cc2c(CO)cnc(C)c2O3)c1	–
CCCN(C(=O)c1cn(CC(C)C)c(=O)c2cc(OC)c(OC)cc12)c1cccc(C)c1	–
COCCCNC(=O)c1cc2c(-c3cccc(OC)c3)nn(C)c2s1	–
CCC(O)c1cc2n(n1)CCN(C(=O)c1nc(N)nc3c1CCCC3)C2 (stereo not given)	–
Cc1cnc(C2CCN(S(=O)(=O)c3ccccc3)C2)n1C(C)C (stereo not given)	4µM
SMILES	Pf Dd2 inh
COc1cccc(Nc2cnc3ccc(N4CCOCC4)nn23)c1	–
COc1ccc(-c2cn3c(n2)sc2cc(C(=O)Nc4cccc(OC)c4)ccc23)cc1	–
CCOc1cccc(-c2nc(C3CCOC3)no2)c1 (stereo not given)	–
CCCCOc1ccccc1C1CC(=O)Nc2ccc3ccccc3c21 (stereo not given)	14.1µM
Cc1cc(NC(=O)N2CCCC(Cn3cnc4cccnc43)C2)ccc1Br (stereo not given)	8.91µM
C=CCN(C)CC[C@@H]1CC[C@H](O)[C@@H](C(=O)NC2CCCCC2)O1	–
Cc1cccc(CCNC(=O)C2CCCN(S(=O)(=O)c3ccc4c(c3)oc(=O)n4C)C2)c1 (stereo not given)	–
COc1ccccc1-c1cc2nc(C)c(CCC(=O)Nc3cc(C)ccc3C)c(C)n2n1	–
CCN1C(=O)CCc2cc(NC(=O)c3cccc(C#N)c3)ccc21	–
CCN(CC)C(=O)C[C@@H]1CCNC[C@@H]1Cc1cc(-c2ccc(C(C)(C)C)cc2)on1	4.47µM
COCCOc1cc(=O)n2c(c1C(=O)NCc1ccccc1OC)CCOCC2	–
O=C1NCC(=O)N2CCN(C(=O)c3cnnn3-c3ccccc3)CC12 (stereo not given)	–
Cn1cccc1CN1CCC(N2CCOC2=O)CC1	–
COc1ccc2cc3cc(C(=O)NCc4ccccc4OC)oc3nc2c1	–
CC(C)(C)OC(=O)N1CC(NCc2cc(F)cc(F)c2)C1	–
COc1cccc(-c2ccc(-c3nc(C4CCOC4)no3)o2)c1 (stereo not given)	–
